Test results taken from PubChem BioAssay AID720553 (National Center for Advancing Translational Sciences (NCATS), 2013).
In all, about 340,000 compounds went through this assay and about 3,300 (0.97%) were called active. The sample as a whole holds a higher share of actives than the screen did. A number with no mark means an inactive call.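 The calls were made as follows: active = maximum activity change below -70%; inconclusive = maximum activity change from -70% to -50%; inactive = maximum activity change above -50%.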

Each compound was assayed on Potassium voltage-gated channel subfamily H member 2, brain isoform KCNH2 3.1 (human) (assay: qHTS for Inhibitors of KCHN2 3.1: Mutant qHTS). Settings: U2OS KCNH2 3.1, thallium flux FluxOr; hits give low values.
From the text: Many antipsychotic drugs that inhibit the neurotransmitter dopamine also bind to hERG1 channel which might help explain their antipsychotic activity but also produces cardiac side effects. The discovery of the novel KCNH2 3.1 isoform offers a potential new target for the development of antipsychotic drugs without cardiac side effects. This proposal will use a high throughput thallium flux assay developed for KCNH2 to screen compounds that modulate the activity of KCNH2 3.1. The wild type KCNH2 channel will also be screened in parallel to help define the selective modulators of this KCNH2 3.1 potassium channel. The resulting compounds will be validated in electrophysiology experiments. The availability of animal models will allow future testing in vivo for effects on memory and other aspects of animal physiology linked with psychosis. NIH Chemical Genomics Center [NCGC] NIH Molecular Libraries Probe Centers Network [MLPCN] MLPCN Grant: MH096539 Assay Submitter (PI): James Barrow, Johns Hopkins University, Lieber Institute for Brain Development
U2OS cells were resuspended in cell media containing 10% fetal calf serum (FCS) at a concentration of 2 million cells / mL. The solution was treated with the mutant (3.1) virus at 1.77 x 10^8 / mL and allowed to incubate at room temperature in the dark. After 4 hours of incubation, DMEM + 10% fetal bovine serum (FBS) was added to the cell solution. Three microliter was then dispensed into a 1536 tissue culture treated black assay plates which were incubated overnight at 37 C. Two microliter of loading buffer (HBSS + HEPES + Red40 dye quencher + FluxOr dye) was added and the assay plates were incubated for 45 min at room temperature in the dark. […] A stimulation buffer was added to the plate and the second kinetic read (2 min) was obtained. The rate constant was calculated from the kinetic reads and normalized to the positive and negative DMSO controls.
% is scaled to controls: 0 for no effect and ±100 for the full control effect.

SMILES	activity change
COc1cccc(CNC(=O)CCC2CCCN(C(=O)c3ccoc3C)C2)c1 (configuration not stated)	-8.72%
O=C(CN1CCN(C/C=C/c2ccccc2)CC1)Nc1ccc(F)cc1F	-107% (active)
O=C(COc1ccc2c3c(c(=O)oc2c1)CCCC3)NCC(O)c1ccccc1 (configuration not stated)	10.4%
C[C@H]1CCC(=O)N([C@H](CSc2ccccc2)Cc2ccccc2)CC1	2.57%
CC1=C(C(=O)N2CCOCC2)CC(CC(=O)NCc2cccc3ccccc23)C(=O)N1CCC1=CCCCC1 (configuration not stated)	1.47%
C[C@H]1CN([C@@H](C)CO)C(=O)c2cc(-c3cccc(F)c3)cnc2O[C@@H]1CN(C)S(C)(=O)=O	8.27%
C[C@@H]1CN([C@H](C)CO)S(=O)(=O)c2ccc(C#CC3CCCCC3)cc2O[C@H]1CN(C)C(=O)Cc1ccncc1	-2.79%
C=CCN1CCN(c2ccncc2S(=O)(=O)N2CCN(C)CC2)CC1	-3.97%
CCCC[C@@H]1CN=C(N)N1CCc1cccc(F)c1	17.6%
CC1(C)Cc2cccc(OCC(N)=O)c2O1	-6.48%
CCc1cccc(CC)c1N1C(=O)CC(Sc2ccccc2N)C1=O (configuration not stated)	-2.21%
Cc1cc(C)c2cc(C#N)c(N3CCNCC3)nc2c1	15.5%
Cc1ccc([C@H]2C[C@H](O)[C@@H](n3cc(COC(=O)c4ccccc4)nn3)CN2C(=O)C2CCCCC2)cc1	-7.68%
CCn1c(CN2C(=O)CSc3ccccc32)n[nH]c1=S	-86.9% (active)
CC1(C)OC(=O)C2=C(CC(c3ccccc3)OC2CCc2ccccc2)O1 (configuration not stated)	-4.16%
CC(C)(C)C(=O)CN1C2=NCCN2c2ccccc21	7.56%
C#CCOCCOCCOCCNc1nc(N2CCN(C(=O)[C@H](CCC(=O)O)n3cc(C(N)CO)nn3)CC2)nc(N2CCN(C(=O)[C@H](Cc3ccc(O)cc3)n3cc(C(N)[C@H](C)CC)nn3)CC2)n1 (some centres not stated)	-12.3%
O=C(C[C@H]1C[C@H]2c3cc(NS(=O)(=O)c4ccc(F)cc4)ccc3O[C@H]2[C@H](CO)O1)NCc1cc(F)ccc1F	-4.51%
O=C1NC(Cc2ccccc2)c2nc3ccc(Br)cc3c(=O)n2-c2cc3ccccc3cc21 (configuration not stated)	-16.2%
C#CCOCCOCCOCCNc1nc(N2CCN(C(=O)C(Cc3ccc(O)cc3)n3cc(C(N)CC(C)C)nn3)CC2)nc(N2CCN(C(=O)C(Cc3ccc(O)cc3)n3cc(C(N)C(C)CC)nn3)CC2)n1 (configuration not stated)	-9.18%
COc1cc2ccc(C(C)=O)c(O)c2cc1OC	5.97%
COc1cccc(/C=N/NC(=O)C(=O)N2CCCC2)c1	-74.7% (active)

SMILES	activity change
CSc1ncnc2c1ncn2CCCNCC1CCCCC1	-15.7%
CC(C)N(Cc1nc(-c2ccc3c(c2)OCO3)no1)CC1CCC(=O)N1 (configuration not stated)	-93.2% (active)
COc1ccc(C(=O)C2CCCN(Cc3cccn3-c3ccccn3)C2)c(C)c1 (configuration not stated)	-108% (active)
CC1(C)CN(Cc2cccnc2)C(=O)[C@H]1CC(=O)Nc1ccc(Br)cc1	-12%
CC(C)C(=O)Nc1cccc(NC(=O)c2ccc([N+](=O)[O-])cc2Cl)c1	18.7%
Cc1ccc(C(=O)N/C(=C\c2ccc(F)cc2)C(=O)NCCN2CCOCC2)cc1	-89.5% (active)
Cc1ccnc(SC2CC(=O)N(c3ccccc3)C2=O)n1 (configuration not stated)	1.28%
CCOCCCN(C)C1CCN(C(=O)c2oc3ccccc3c2NC(=O)Cc2cccc([N+](=O)[O-])c2)CC1	-104% (active)
Cc1c(CN2CCC(n3nccc3NC(=O)CCc3ccccc3)CC2)cnn1C	6.8%
CCCCCCC(O)(CCN1CCCCC1)c1ccccc1 (configuration not stated)	-21.6%
CCOC(=O)N1CCN(CCC(=O)Nc2ccccc2)CC1	12.9%
CC(C)NC(=O)Nc1ccc2c(c1)C(=O)N([C@H](C)CO)C[C@H](C)[C@@H](CN(C)Cc1ccc(C(F)(F)F)cc1)OCCCC[C@@H](C)O2	-29.9%
CCCCCC(O)(CCN1CCCCC1)c1ccccc1 (configuration not stated)	-102% (active)
CCOc1ccc(CCNC(=O)COC(=O)c2ccc(C)c(S(=O)(=O)N3CCOCC3)c2)cc1OCC	11.9%
Cc1ccc(CN2CCC(n3nccc3NC(=O)CCCc3ccccc3)CC2)o1	3.89%
CCN1C(=O)[C@H]2[C@@H](c3ccc(C(F)(F)F)cc3)N[C@]3(CCCN(Cc4ccc(Br)cc4)C3=O)[C@H]2C1=O	-2.79%
O=C(Nc1sc2c(c1C(=O)O)CCC2)c1ccccc1F	-113% (active)
COc1cc(C(=O)NCCOC(=O)c2cccc(N(C)C)c2)cc(OC)c1OC	-77.8% (active)
Cc1ccc(NC(=O)CN(C)C(=O)c2cccc(S(=O)(=O)N3CCCC3)c2)cc1	4.37%
CC1=C(N2CCN(c3ncccn3)CC2)CCC1=O	-6.3%
CCOC(=O)CSc1nc(N2CCOCC2)c2c(c1C#N)CC(C(C)C)OC2 (configuration not stated)	9.26%
O=C(OCc1cn([C@H]2C[C@H](c3ccccc3)N(C(=O)c3cccs3)C[C@@H]2O)nn1)c1ccccc1	-26.8%

SMILES	activity change
COc1ccc(NC(=O)CN(C)C(=O)c2cc(C)oc2C)cc1	-19.2%
O=C(CCCN1CCc2[nH]c3ccc(F)cc3c2C1)c1ccc(F)cc1	-92% (active)
O=C(Cc1cccs1)Nc1nnc(SCc2ccc(F)cc2)s1	3.31%
O=C(CNC(=O)N1CC(=O)Nc2ccccc21)Nc1ccc(Br)cc1F	2.32%
Cc1ccc([C@H]2C[C@H](O)[C@@H](n3cc(COC(=O)c4ccccc4)nn3)CN2CC2CCCCC2)cc1	1.72%
C/C=C(\C)C(=O)NCCN1C2=NC[C@H](Cc3ccc(O)cc3)N2C[C@@H]1Cc1ccc(OC)cc1	-104% (active)
COc1ccc2[nH]c(C)c(CCN(Cc3cccs3)C(=S)Nc3ccccc3OC)c2c1	-8.67%
CC1=C(C(=O)N2CCOCC2)CC(CC(=O)NCc2ccco2)C(=O)N1Cc1ccc(F)cc1 (configuration not stated)	-24.5%
O=C(c1ccc(N2CCOCC2)c([N+](=O)[O-])c1)N1CCN(c2ccccc2F)CC1	1.08%
C[C@H]1CN([C@@H](C)CO)S(=O)(=O)c2ccc(Br)cc2O[C@H]1CN(C)C(=O)c1cnccn1	10.6%
COC(=O)[C@H](Cc1ccccc1)NC(=O)[C@@H]1C[C@H]1[C@@H](NC(=O)OCc1ccccc1)c1ccccc1	-95.1% (active)
COc1cccc(NC(=S)N(CCc2c(C)[nH]c3ccccc23)Cc2ccco2)c1	-11%
Cc1nc(N2CCN(c3ccccn3)CC2)c2c(C)c(C(=O)Nc3ccc(F)c(Cl)c3)sc2n1	-77.6% (active)
CCC1NC(=O)c2cccnc2-n2c1nc1ccc(C)cc1c2=O (configuration not stated)	-12%
C=CCn1c(SCC(=O)NC23CC4CC(CC(C4)C2)C3)nc(O)cc1=O	30.9%
Cc1ccc(OCc2n[nH]c(=S)n2-c2ccccc2)cc1	-4.15%
C[C@H](CO)N1C[C@H](C)[C@@H](CN(C)C(=O)c2cccc(F)c2)Oc2cc(-c3cncnc3)ccc2S1(=O)=O	-2.89%
O=C1c2ccccc2C(=O)N1CCCc1nc(-c2ccccc2)no1	6.34%
CNC(=O)c1ccc(CN(C)C(=O)c2cc(C3CC3)nc3c2cnn3C(C)C)cc1	6.55%
COc1ccc(C(=O)C2CCCN(S(=O)(=O)c3cccc(C)c3)C2)c(C)c1 (configuration not stated)	-2.34%
Cc1nnc(SC(C)C(=O)c2c[nH]c3ccccc23)n1C1CC1 (configuration not stated)	-8.46%
COc1ccc2nc(-c3ccccn3)ccc2c1	6.65%

SMILES	activity change
O=C1c2ccccc2C(=O)c2c1cccc2N1CCN(CCO)CC1	-26.5%
Cc1ccc(S(=O)(=O)N2C[C@]3(O)C[C@@H]4C(=O)N(c5ccccc5)C(=O)[C@@H]4C[C@]3(OC(=O)NC3CC3)C2)cc1	-5.83%
COCCCN1C(=O)C(CC(=O)NCc2cccs2)CC(C(=O)N2CCOCC2)=C1C (configuration not stated)	3.81%
CCc1cc(C(N)=O)c(NC(=O)c2ccc(OC)cc2)s1	3.81%
CCN(CC)C(=O)C1=C(C)N(Cc2ccc(C(C)(C)C)cc2)C(=O)C(CC(=O)NCc2cccc3ccccc23)C1 (configuration not stated)	-13.1%
O=C1NN(c2ccccc2)C(=O)/C1=C/c1ccc(-c2cccc(C(=O)O)c2)o1	28.7%
C[C@@H]1CCCCO[C@H](CN(C)Cc2ccccc2)[C@@H](C)CN([C@H](C)CO)C(=O)c2cc(NS(=O)(=O)c3ccc(Cl)cc3)ccc2O1	-12%
Cn1c(CNC(=O)c2ccccc2F)nnc1SCc1ccc(F)cc1	18.4%
Cc1ccc(NC(=O)Cn2sc3ccccc3c2=O)cc1	8.97%
CCNC(=O)COc1cc(C)c(Br)c(C)c1	-198% (active)
CCCn1c(C(Cc2ccccc2)NC(=O)COC)nc2ccccc21 (configuration not stated)	-1.15%
O=C(c1ccc(OC2CCN(C/C=C/c3ccc(F)cc3)CC2)cc1)N1CCCCC1	-73.2% (active)
COC(=O)C[C@H]1C[C@@H]2c3cc(NC(=O)Nc4ccccc4)ccc3O[C@@H]2[C@@H](CO)O1	4.16%
NC(=O)Cc1nc2scc(-c3ccc(Cl)cc3)c2c(=O)[nH]1	-145% (active)
COC(=O)c1ccc(N2CCOCC2)c(NC(=O)c2ccc(Br)o2)c1	-2.48%
CC[C@]1(C(=O)OC)[C@H]2C(=O)N(Cc3ccccc3)C(=O)[C@H]2[C@H]2CN=C(SCc3ccc(Cl)cc3)N21	-98.8% (active)
O=C(COC(=O)Cc1ccc(Cl)cc1Cl)NCc1ccco1	-13.7%
CCCN1Cc2cccc(C(=O)Nc3ccc(S(=O)(=O)N4CCCCCC4)cc3)c2C1=O	-4.68%
Cc1ccc(OCC(=O)Nc2ccccc2C(=O)NC2CC2)cc1	21%
NC(=S)NN=Cc1ccc(OC(=O)COc2cc(Cl)c(Cl)cc2Cl)cn1	-0.923%
CN1CCN(C2Cc3ccc(Cl)cc3Sc3ccc(F)cc32)CC1 (configuration not stated)	-75.9% (active)
